Among all 10,000 compounds or so, about 320 (3.2%) were called active. What follows is part of a selection rich in actives, with near analogues and random picks from the rest. Values without a mark were called inactive. Rule as the data show it: active = CPE inhibition mostly above about 9.1% (no sharp cut-off); inactive = mostly below about 7.2%.

This test can be described thus: antivirals protecting cells from dengue CPE – CPE readout, HTS (AID 540333). The settings on record: Dengue virus CPE inhibition in host cells, at 20 µM; hits give high values.
As for `COc1ccc(CCC(=O)OCC(=O)Nc2ccc(C)c(S(=O)(=O)N(C)C)c2)cc1`, the CPE inhibition is 0.745%.

For `CC(=O)Nc1ccc(Nc2nc(C)c([N+](=O)[O-])c(Nc3ccc(NC(C)=O)cc3)n2)cc1`, the CPE inhibition entry was “inactive”.

In the case of `O=C(O)CSC(=S)N1CCCCC1`, the CPE inhibition was 0.795%.

Regarding `O=C1c2cccc3c(N4CCOCC4)c([N+](=O)[O-])cc(c23)C(=O)N1c1cccc2ccccc12`, the CPE inhibition result is “inactive”.

As to `CCn1c(SCc2nc3scc(-c4ccccc4)c3c(=O)[nH]2)nnc1-c1cccs1`, the CPE inhibition entry was “inactive”.

In the case of `Cc1ccc(S(=O)(=O)c2c(C(=O)c3ccccc3)cnc3cc4c(cc23)OCCO4)cc1`, the CPE inhibition was 13.2% (active).

In the case of `O=S(=O)(c1ccc(-c2csc(Nc3ccc(F)cc3)n2)cc1)N1CCCC1`, the CPE inhibition is 2.46%.

As for `CCOc1ccc(S(=O)(=O)c2c(C(=O)c3ccc(C)cc3)cnc3cc4c(cc23)OCCO4)cc1`, the CPE inhibition is 3.02%.

On to `COc1cc(C=Nc2cccc([N+](=O)[O-])c2C)ccc1OC(C)=O`, for which the CPE inhibition was 4.63%.

In the case of `CC(C)CC(=O)NC(Nc1ccc([N+](=O)[O-])cc1)C(Cl)(Cl)Cl` (stereo not drawn), the CPE inhibition was 6.29%.

Take `O=C(Nc1cccc(Cl)c1)Nc1ccc2c(c1)C(=O)OC2`: the CPE inhibition result was “inactive”.

`Cc1ccc(-c2nn(-c3ccccc3)cc2C(=O)OCC(=O)Nc2ncc(Cl)cc2Cl)cc1`: the CPE inhibition was 0.085%.

With `Cc1c(N=C2NC(=O)/C(=C/c3ccc(O)cc3)S2)c(=O)n(-c2ccccc2)n1C`, the CPE inhibition is 0.27%.

For the molecule `CCC1CCCCN1C(=O)c1cccc(S(=O)(=O)Nc2cc(C(F)(F)F)ccc2Cl)c1` (stereo not drawn), the CPE inhibition was 3.38%.

Regarding `CCOC(=O)C1=NNC2(c3ccc(Cl)cc3)C(=O)N(c3ccc(C)cc3)C(=O)C12` (stereo not drawn), the CPE inhibition entry is “inactive”.

Take `Cc1cc(C)c2[nH]c(=O)c(CN(Cc3cccs3)C(=S)NCc3ccco3)cc2c1`: the CPE inhibition is 4.37%.

Take `C#CCN(C(=O)Nc1ccccc1)c1ccccc1`: the CPE inhibition entry was “inactive”.

Regarding `CC1CN(CC(=O)Nc2ccccc2Sc2ccccc2)CC(C)O1` (stereo not drawn), the CPE inhibition is 0.145%.

As for `O=S(=O)(NCCC(c1ccc(F)cc1)c1ccco1)c1ccccc1` (stereo not drawn), the CPE inhibition was 14.2% (active).

For `Cc1ccc(N=Cc2cc3c(cc2O)OC(N)=C(C#N)C3c2ccccc2)cc1` (stereo not drawn), the CPE inhibition was 23.4% (active).

In the case of `O=C(COC(=O)c1ccccc1Nc1ccccc1)Nc1ccccc1`, the CPE inhibition is 1.4%.

On to `O=C(NCc1ccccc1)/C(=C/c1ccc(OC(F)F)cc1)c1ccccc1`, for which the CPE inhibition was 9.52% (active).

With `COc1ccc(CNc2nc(-c3ccccc3)nn2C(=O)c2ccc([N+](=O)[O-])cc2)cc1`, the CPE inhibition entry was “inactive”.

Regarding `COc1cc(/C=C2\SC(N)=NC2=O)ccc1OCC(=O)Nc1ccc(C)cc1`, the CPE inhibition is 1.51%.

Regarding `COc1ccc(-c2c(-c3cc(OC)cc(OC)c3)n(C)c3ccc(-c4ccc(N(C)C)nc4)cc23)cc1`, the CPE inhibition was 0.63%.

As to `CN(C)c1ccc(NS(=O)(=O)c2ccc(Cl)cc2)cc1`, the CPE inhibition is 0.45%.

In the case of `N=C1SC(c2ccccc2)C(=O)N1c1ncc(Cc2ccccc2)s1` (stereo not drawn), the CPE inhibition is 0.6%.

Turning to `COc1cc(C)c(S(=O)(=O)N2CCN=C2c2ccccc2)cc1C`, the CPE inhibition entry is “inactive”.

For `CC(C)(C)OC(=O)C[C@H]1C/C=C\C[C@@H](CC(=O)N(CCO)Cc2ccccc2)C(=O)N[C@@H](c2ccccc2)COC1=O`, the CPE inhibition result is “inactive”.

Consider `Cc1nn(-c2ccccc2)c(N2CCCC2)c1/C=N/NC(=O)c1cc(-c2ccccc2)nc2ccccc12`, for which the CPE inhibition is 2.99%.

Consider `O=C(NCCc1ccccc1)C(=O)Nc1nccs1`, for which the CPE inhibition is 0.515%.

As to `CC1CCCCN1CC(=O)Nc1ccccc1Sc1ccccc1` (stereo not drawn), the CPE inhibition is 18.4% (active).

Take `N#Cc1cc(NCC2CCCO2)c([N+](=O)[O-])cc1C#N` (stereo not drawn): the CPE inhibition is 0.075%.

As to `O=C(O)CCN1CC2([N+](=O)[O-])C=CC(=O)C([N+](=O)[O-])(C1)C2CC(=O)c1ccccc1` (stereo not drawn), the CPE inhibition is 0.01%.

Turning to `O=C(Nc1ccc(Cl)c(C(F)(F)F)c1)[C@@H]1CC=C[C@@H]2CCN(Cc3ccc(Cl)c(Cl)c3)C(=O)[C@@H]21`, the CPE inhibition was 9.69%.

`CCC(=O)N/N=C(\C)CC(=O)Nc1ccccc1-c1ccccc1`: the CPE inhibition result is “inactive”.

As for `Cc1ccc(-c2cc(C(=O)N/N=C/c3ccco3)n[nH]2)s1`, the CPE inhibition entry was “inactive”.

As to `CCCCn1c(SCc2nc3ccccc3s2)nc2ccccc2c1=O`, the CPE inhibition result is “inactive”.

Take `COC(=O)CNC(c1ccccc1)c1cc(C)ccc1NC(=O)c1cccc(Cl)c1` (stereo not drawn): the CPE inhibition was 3.54%.

For the molecule `Fc1ccc(CSc2ncnc3scc(-c4ccccc4)c23)cc1`, the CPE inhibition was 1.17%.

Turning to `CCn1c(SCC(=O)N/N=C/c2c[nH]c3ccccc23)nnc1-c1ccc(Cl)cc1`, the CPE inhibition was 1.47%.

As to `O=C(NCc1nnc(SCc2ccccc2)n1-c1ccc(F)cc1)C12CC3CC(CC(C3)C1)C2`, the CPE inhibition is 15.9% (active).

For the molecule `C/C(=N\NC(=O)COc1ccc(C(C)(C)C)cc1)c1ccc(-n2ccnc2)cc1`, the CPE inhibition is 10.2% (active).

Take `Cc1ccc(C(=O)NN2C(=O)C3C4c5ccccc5C(c5ccccc54)C3C2=O)cc1` (stereo not drawn): the CPE inhibition is 1.93%.

For `Cc1cc(O)c(C2=Nc3ccccc3SC(c3ccc(Cl)cc3)C2)c(=O)o1` (stereo not drawn), the CPE inhibition was 5.1%.

On to `Cc1ccc(CCNC(=O)CN(C)S(=O)(=O)c2cnc[nH]2)cc1`, for which the CPE inhibition result is “inactive”.

Turning to `CN(CC(=O)Nc1ccccc1Cl)C(=O)CSc1nc2ccccc2s1`, the CPE inhibition entry is “inactive”.

For `C=CCC(C(=O)Oc1c(C(C)(C)C)cc(C)cc1C(C)(C)C)c1ccccc1` (stereo not drawn), the CPE inhibition is 12.5% (active).

In the case of `CCOC(=O)/C=C/[C@H]1CC(c2ccccc2)(c2ccccc2)CO1`, the CPE inhibition is 0.15%.

Consider `N#CC1=C(N)Oc2cc(O)c(C=Nc3ccccc3)cc2C1c1ccccc1` (stereo not drawn), for which the CPE inhibition is 5.12%.

Turning to `O=C1[C@@H]2[C@@H]3C[C@@H]([C@H]4ON=C(c5ccc(Cl)cc5)[C@@H]34)[C@@H]2C(=O)N1C1CCCCC1`, the CPE inhibition was 10.9%.

Take `COc1ccc(CC(=O)NNc2ncnc3c2cnn3C)cc1`: the CPE inhibition entry is “inactive”.

Turning to `O=C1CSC(=S)N1N=C1CCCCCC1`, the CPE inhibition entry is “inactive”.

For the molecule `COc1ccc(CNC(=O)COC(=O)C2CCC(C(C)(C)C)CC2)cc1` (stereo not drawn), the CPE inhibition is 24.9% (active).

Turning to `COc1ccc(CCNC(=O)COC(=O)C2CCCCC2)cc1`, the CPE inhibition was 0.035%.

For the molecule `NS(=O)(=O)c1ccc(NC(=S)N2CCN(c3cccc(Cl)c3)CC2)cc1`, the CPE inhibition was 1.62%.

Regarding `Cc1ccccc1CSCC(=O)Nc1ccccc1-c1ccccc1`, the CPE inhibition was 2.64%.

In the case of `O=C(C1=NN[C@@H]2C(=O)N(c3cccc(C(F)(F)F)c3)C(=O)[C@H]12)C(c1ccccc1)c1ccccc1`, the CPE inhibition was 0.31%.

As to `CCNC(=S)N/N=C(\C)c1cc2ccccc2o1`, the CPE inhibition is 0.995%.

As to `N#Cc1ccc(C(=O)Nc2cc(S(=O)(=O)Nc3ccc(Cl)cc3)ccc2N2CCCCC2)cc1`, the CPE inhibition is 7.53% (active).

Consider `S=C(Nc1ccc(OCc2ccccc2)cc1)Nc1cccc(Cl)c1Cl`, for which the CPE inhibition was 0.45%.

With `CCOc1ccc(Br)cc1CSC(=N)N`, the CPE inhibition was 13.3% (active).

For the molecule `O=C(Nc1ccc(F)cc1)c1ccccc1Oc1ccc(C(F)(F)F)cc1[N+](=O)[O-]`, the CPE inhibition was 9.71%.

For `Oc1c(C=C2N=c3ccccc3=N2)sc(=S)n1C1CCCC1`, the CPE inhibition is 0.885%.

Take `CCN(CC)S(=O)(=O)c1cc(NC(=O)COc2ccc(C#N)cc2OC)ccc1C`: the CPE inhibition entry is “inactive”.

For the molecule `Cc1ccc(C(=O)c2ccccc2C(=O)OCC(=O)NCCc2ccc(Cl)cc2Cl)cc1`, the CPE inhibition was 22.8% (active).

Take `COc1ccc(C(=O)n2cc(C(=O)c3cc(C)ccc3O)cn2)cc1`: the CPE inhibition entry was “inactive”.

Consider `Cc1ccc(NC(=O)C(c2ccc(Cl)cc2Cl)N2CCCC2)cc1` (stereo not drawn), for which the CPE inhibition is 11.5% (active).

Turning to `CCCCSc1nnc(CNC(=O)C23CC4CC(CC(C4)C2)C3)n1Cc1ccccc1`, the CPE inhibition is 8.5% (active).

As to `COc1ccc(CCNC(=O)CC2SC(=NCCc3ccccc3)NC2=O)cc1` (stereo not drawn), the CPE inhibition entry is “inactive”.

For the molecule `Cc1cc(C)cc(-n2c(C)cc(/C=C3\C(=N)N4N=C(CC(C)C)SC4=NC3=O)c2C)c1`, the CPE inhibition is 15.1% (active).

For the molecule `CSc1ccc(/C=C/C(=O)c2ccc(O)cc2)cc1`, the CPE inhibition result was “inactive”.

Take `Cc1ccc(NC(=O)C(OC(=O)c2ccc(NC(N)=O)cc2)c2ccccc2)cc1Cl` (stereo not drawn): the CPE inhibition was 15.2% (active).

In the case of `O=C1C(Cc2ccc(F)cc2)SC(=Nc2ccccc2)N1c1ccccc1` (stereo not drawn), the CPE inhibition was 1.01%.

For the molecule `CCCCOC(=O)c1ccc(NC(c2ccc(C)cc2)P(=O)(OC)OC)cc1` (stereo not drawn), the CPE inhibition was 41.4% (active).

As to `COc1ccccc1N(CC(=O)N/N=C/c1c(O)ccc2ccccc12)S(C)(=O)=O`, the CPE inhibition was 0.02%.

On to `Fc1cccc(NC(=S)NCCN2CCOCC2)c1`, for which the CPE inhibition was 0.255%.

Take `O=C(NC1CCCC1)C(NS(=O)(=O)c1ccc(Br)s1)c1ccccc1` (stereo not drawn): the CPE inhibition is 0.805%.

Consider `O=C1C2C(c3ccccc3)(C(=O)N1c1ccc(Cl)cc1)C2(c1ccccc1)c1ccccc1` (stereo not drawn), for which the CPE inhibition is 1.7%.

For `CCOC(=O)[C@@H]1[C@H]2COc3cc(OC)ccc3[C@H]2N2C(=O)N(c3ccc(F)cc3)C(=O)[C@@]12C`, the CPE inhibition was 2.49%.

Consider `COc1ccc(NC(=O)c2ccc(C#N)cc2)cc1NS(=O)(=O)c1ccc(F)cc1`, for which the CPE inhibition result is “inactive”.

As to `CCc1ccc(OCC2c3cc(OC)c(OC)cc3CCN2C(=S)NCCOC)cc1` (stereo not drawn), the CPE inhibition was 17.3% (active).

Take `O=C1c2cccc(OCc3ccc(F)cc3)c2CCN1Cc1ccc(F)cc1`: the CPE inhibition was 7.61%.

On to `O=C(CN1CCN(Cc2ccccc2)CC1)Nc1ccc(S(=O)(=O)N2CCOCC2)cc1`, for which the CPE inhibition entry was “inactive”.

Consider `CCN(C(=O)COC(=O)c1cc(NS(=O)(=O)c2ccc(Cl)c([N+](=O)[O-])c2)ccc1O)C1CCCCC1`, for which the CPE inhibition is 17.4% (active).

Consider `COc1ccc(C2OCC3(CO2)SC(=O)NC3=O)cc1` (stereo not drawn), for which the CPE inhibition was 0.47%.

Consider `CCc1nc(C#N)c(N2CCOCC2)o1`, for which the CPE inhibition is 0.655%.

On to `CCN(CC)S(=O)(=O)c1ccc2oc(C(=O)N3CCc4ccccc4C3)c(C)c2c1`, for which the CPE inhibition was 0.865%.

With `CC(C)(C)NC(=O)C(c1c[nH]c2ccccc12)N(C(=O)Cn1nnc(-c2ccc(Cl)cc2)n1)c1ccccc1F` (stereo not drawn), the CPE inhibition is 17.2% (active).

As to `O=S(=O)(Nc1ccc(N=Nc2ccc(O)c3ccccc23)cc1)c1ccccc1`, the CPE inhibition was 10.4% (active).

Turning to `Cc1cc(-c2n[nH]c(=S)n2/N=C/c2ccccc2[N+](=O)[O-])n[nH]1`, the CPE inhibition is 0.73%.

For the molecule `Cc1cc(C(=O)NCC(=O)OCC(=O)N(C2CCCCC2)C2CCCCC2)ccc1[N+](=O)[O-]`, the CPE inhibition entry is “inactive”.

In the case of `O=[N+]([O-])c1cccc(N/N=C/c2cccc3ccccc23)c1`, the CPE inhibition is 0.555%.

(Values after PubChem BioAssay AID540333 (Southern Research Specialized Biocontainment Screening …, 2011).)
